Whole data set: some 1,400 sequences, median “thermal melting temperature (Tm) of peptide-HLA complex” near 60, cut for the lowest 2% near 45. The full list was thinned out, with the lowest values kept by preference.

Drawing on the supplement of paper PMC7726561, this text covers thermal melting temperature for 16 sequences.

Sequences and labels used below:
B1: unnamed (peptide)
chain: FPNIPGKSL
B2: unnamed (peptide)
chain: APRWLEEEAAL
B3: unnamed (peptide)
chain: IPIGGGTSV
B4: unnamed (peptide)
chain: QPASFAVSL
B5: unnamed (peptide)
chain: SPASRSISL
B6: unnamed (peptide)
chain: SPASFLRSL
B7: unnamed (peptide)
chain: NPRLNILDTL
B8: unnamed (peptide)
chain: GPIYPGHGM
B9: unnamed (peptide)
chain: YPRMQVTVF
B10: unnamed (peptide)
chain: APKSPSSEWL
B11: unnamed (peptide)
chain: YPRAQLEVSAL
B12: unnamed (peptide)
chain: APAPPTTTTI
B13: unnamed (peptide)
chain: VPMPLPTVL
B14: unnamed (peptide)
chain: RPALPSTQQL
B15: unnamed (peptide)
chain: APDKHHITPLL
B16: unnamed (peptide)
chain: TPMPKDVRQSL
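Further: lysates heated 10 min at 37–73 °C, complexes pulled down with pan-HLA I antibody, peptide signal by DIA-MS relative to 37 °C, Tm where half the complex is unfolded.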

This assay concerns the target HLA-B*07:02. As to the kind of experiment: thermal melting temperature (Tm) of peptide-HLA complex; higher = more thermostable pHLA complex. The following applies: C1R-B*07:02.
Sequence B1 had a thermal melting temperature of 62 °C. As for B2, the thermal melting temperature was 62.7 °C. On to B3, for which the thermal melting temperature turned out to be 41.6 °C.

B4 gave a thermal melting temperature of 62.8 °C. The value for B5 was 61 °C; that for B6 was 40.6 °C. In turn, B7 displayed a thermal melting temperature of 51.2 °C. The value for B8 was 59.2 °C; that for B9 was 61.9 °C; that for B10 was 51.9 °C. The result for B11 reads 61.5 °C; that for B12, 61 °C; that for B13, 62.6 °C. For the sequence B14, the thermal melting temperature came to 57.6 °C. Sequence B15 returned a thermal melting temperature of 43.7 °C. On to B16, for which the thermal melting temperature worked out at 44.5 °C.
